# In PubChem BioAssay AID999 (SRMLSC, 2007):
# A number with no mark means an inactive call. Calls of active or inactive are those of the source.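 The calls were made as follows: active = viability at or below 21.59%, 3 SD under the median of tested compounds; inactive = the rest.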
# Experiment: growth suppression of PTEN-null HCT116 cells, cell-based, validation, diverse DP compound set (AID 999);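 also: 100% = median luminescence of untreated cell control wells and 0% = no signal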
# Settings: CellTiter-Glo, 60 h, at 10 µM, stronger effect = lower value
row,SMILES,viability
1,Cc1ccc2c(c1)C(=O)C1(O)CCN(c3ccccc3)C1=N2 (stereo not given),91.9%
2,CN=C(NC#N)NCCSCc1nc[nH]c1C,99.4%
3,C[C@]12CCC(=O)C=C1CC[C@@H]1[C@@H]2[C@@H](O)C[C@@]2(C)[C@H]1CC[C@]2(O)C(=O)CO,99.2%
4,C=C(C)[C@H]1CC=C(CO)CC1,96%
5,O=C1OC(c2cc(I)c(O)c(I)c2)(c2cc(I)c(O)c(I)c2)c2ccccc21,93.5%
6,CC(=O)N[C@H]1C(O[C@@H]2O[C@H](C[C@@H](O)[C@H]3O[C@@H](N4CCC(=O)NC4=O)[C@H](O)[C@@H]3O)[C@H](O)[C@H](O)[C@H]2NC(=O)/C=C/CCCCCCCCCCC(C)C)OC(CO)[C@@H](O)[C@@H]1O (stereo not given in full),52.8%
7,Cn1cnc2c(NCc3ccccc3)nc(NCCO)nc21,90.6%
8,NC(=O)c1cccc(N)c1,94.5%
9,C=C1OC(CO)(n2cnc3c(N)ncnc32)C(O)C1O (stereo not given),92.8%
10,COc1cc(-c2ccc(=O)[nH]n2)ccc1OC(F)F,94.7%
11,C=CCc1ccc(O)c(-c2cc(CC=C)ccc2O)c1,98.7%
12,NCC(=O)N[C@@H](CCCN=C(N)N)C(=O)NCC(=O)N[C@@H](CC(=O)O)C(=O)N[C@@H](CC(N)=O)C(=O)N1CC[C@@H](C(=O)O)C1,98%
13,CC(C)=CCC/C(C)=C/COc1ccc2ccc(=O)oc2c1,91.9%
14,C=C(C)C1CC=C(C)C(O)C1 (stereo not given),89.2%
15,CC(C)NCC(O)COc1cccc2ccccc12 (stereo not given),89.1%
16,O=C1CCC(N2C(=O)c3ccccc3C2=O)C(=O)N1 (stereo not given),96.8%
17,Clc1ccc2ncnc(NCc3ccc4c(c3)OCO4)c2c1,83.1%
18,Cn1c(=O)c2[nH]cnc2n(C)c1=O,97.1%
19,CC[C@@]1([C@@H]2O[C@@H]([C@H]3O[C@@](O)(CO)[C@H](C)C[C@@H]3C)C[C@@H]2C)CC[C@H]([C@]2(C)CC[C@]3(C[C@H](O)[C@@H](C)[C@@H]([C@@H](C)[C@@H](OC)C(C)C(=O)O)O3)O2)O1 (stereo not given in full),63.5%
20,COc1cc(CNC(=O)CCCC/C=C/C(C)C)ccc1O,99.3%
21,CC[n+]1c(-c2ccccc2)c2cc(N)ccc2c2ccc(N)cc21,20.1% (active)
22,C[C@@H]1C(=O)O[C@@H]2CC34C5CC(C(C)(C)C)[C@]36C(O)C(=O)O[C@@H]6O[C@@]4(C(=O)O5)[C@@]12O (stereo not given in full),53.4%
23,Cc1c(C)c2c(c(C)c1O)CCC(C)(COc1ccc(CC3SC(=O)NC3=O)cc1)O2 (stereo not given),79.8%
24,CCN(CC)C(=S)SSC(=S)N(CC)CC,89.6%
25,COc1cc2c(c(OC)c1OC)-c1ccc(OC)c(=O)cc1[C@@H](NC(C)=O)CC2,32.5%
26,CO[C@@H]1[C@@H](OC(N)=O)[C@@H](O)[C@H](Oc2ccc3c(O)c(NC(=O)c4ccc(O)c(CC=C(C)C)c4)c(=O)oc3c2C)OC1(C)C,88%
27,COC(=O)CCc1c(C)[nH]c(C(=O)OCc2ccccc2)c1C,97.7%
28,NS(=O)(=O)c1cc(C(=O)O)c(NCc2ccco2)cc1Cl,104%
29,O=c1[nH]cnc2ccccc12,82.7%
30,O=C(c1ccc(OCCN2CCCCC2)cc1)c1c(-c2ccc(O)cc2)sc2cc(O)ccc12,61.1%
